The list is not random: actives were taken first. Their share in the collection is about 1.8%.
PHOSPHO1 block – PubChem AID 1565; 1.1% of 290,000 active; Phosphoethanolamine/phosphocholine phosphatase (Homo sapiens), Q8TCT1; recombinant PHOSPHO1, absorbance phosphatase assay; inhibition, % at 13.3 µM; in the data active means inhibition above about 60%
SUMO HTRF inh – inhibitors of in vitro SUMOylation cascade, primary screen, biochemical, HTRF, uHTS; SUMO-conjugating enzyme UBC9 (Homo sapiens), P63279; HTRF SUMOylation assay, SAE1/SAE2 + UBC9; inhibition, % at 35 µM; 0.36% of 290,000 active; in the data active means inhibition above about 50%, passing the limit was not always enough
NadD inh – inhibitors of S. aureus NadD, primary screen, biochemical, colorimetric, uHTS; inhibition, % at 20 µM; 0.78% of 360,000 active; Nicotinate-nucleotide adenylyltransferase NadD (Staphylococcus aureus N315); purified NadD enzyme, colorimetric absorbance read-out; in the data active means inhibition above about 26%
p-CIP stab down – p/CIP-EGFP fusion destabilizers, primary screen, fluorescence, F442A cells | decrease of EGFP signal, % at 10 µM | 0.01% of 290,000 active | 16 h;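 active means EGFP signal decrease of at least 30% at 10 µM or well 3 SD below plate mean, unless failing retest; inactive means the rest, including hits failing retest or dose response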
NadD conf – inhibitors of S. aureus NadD, confirmation, biochemical, colorimetric, single concentration; purified S. aureus NadD, colorimetric enzyme assay; 13% of 2,000 active; shares compounds with NadD inh; inhibition, % at 20 µM; in the data active means inhibition mostly above about 42%, no sharp cut-off; inactive means mostly below about 42%
Numbers without * were called inactive; . = no result shown.

SMILES	PHOSPHO1 block	SUMO HTRF inh	NadD inh	p-CIP stab down	NadD conf
Cc1ccc(-c2nn(-c3ccccc3)cc2/C=N/n2c(-c3cccs3)n[nH]c2=S)cc1	-25	-46	41*	-11	0
Cc1cc(C)n2cc(CSc3nnc(SCc4cn5c(C)cc(C)nc5n4)s3)nc2n1	19	19	.	3	.
O=C(Nc1ccc(Cl)c([N+](=O)[O-])c1)Nc1nc2ccccc2s1	30	-6	.	4	.
N#Cc1c(N2CCN(c3ccc(F)cc3)CC2)nc(N)c2c(N)nc3c(c12)CC(=O)N3C1CC1	17	94	44*	-12	15
Nc1c(C(=O)O)sc2nc(-c3ccc(F)cc3)cc(-c3ccccc3)c12	-35	10	37*	6	29
Cc1ccccc1CN1C(=O)C(C)Sc2ccc(-c3ccco3)cc21 (centres undefined)	.	.	43*	.	50*
Cc1cccc(NC(=O)CN2C(=O)N/C(=C/c3ccc(C)s3)C2=O)c1	-12	25	8	3	.
COc1ccc(NC(=O)c2c(Nc3ccccc3)sc(C(=O)c3ccc(F)cc3)c2N)cc1	23	-12	33*	-32	-1
CCOc1ccc(N=Nc2c(=O)[nH]n3c(=O)c4c([nH]c23)CCCC4)cc1	-10	6	32*	-3	24
O=C(Nc1nc2c(s1)CN(Cc1ccccc1)CC2)c1cccc(S(=O)(=O)N2CCc3ccccc32)c1	6	-12	34*	-7	14
O=C(Nc1ccccc1C(F)(F)F)NC1(C(=O)N2CCOCC2)CCCCC1	.	.	31*	.	46
CC(=O)Nc1cccc(-c2ccnc3c2CC(C)(C(=O)NCc2ccncc2)O3)c1 (centres undefined)	.	.	1	.	.
Cn1cnnc1SCC(=O)Nc1sc2c(c1C#N)CCCCC2	-8	-6	8	2	.
CNC(=O)C1(C)CCN1C(=O)Cc1ccc(C(C)C)cc1 (centres undefined)	.	.	-2	.	.
Cc1ccnc(N2CCN(C(=O)CSc3nc4ccccc4nc3N3CCC(C)CC3)CC2)c1	-4	-19	3	-3	.
COc1ccc(OC)c(C(=O)N2CCC(C(=O)c3ccc(F)cc3)CC2)c1	-4	-4	8	-19	.
O=C(N/N=C/c1coc2ccccc2c1=O)c1cn(-c2ccccc2)nc1-c1ccccc1	-3	0	36*	-18	20
CCc1nnc(SCC(=O)Nc2ccc3c(c2)OCO3)n1CC	56	-6	-6	-7	.
COc1ccc(C(=O)N/N=C/c2ccc(OC)c(COc3ccccc3)c2)cc1	10	-11	-1	-6	.
CC(/C=N/NC(=O)c1ccc(CN2c3cccc4cccc(c34)S2(=O)=O)cc1)c1ccccc1 (centres undefined)	-7	-2	27	-4	.
O=c1cc(CN2CCN(S(=O)(=O)c3cccc(Cl)c3)CC2)c2ccc(O)cc2o1	.	.	35*	.	41
O=C(Nc1ccccc1)C1=C(Nc2ccccc2)CSC1	.	.	-2	.	.
N#Cc1c(OCC(=O)c2ccccc2)nc2c(c1-c1ccco1)CCc1ccccc1-2	-32	46	32*	-1	30
COc1ccc(C2=Nc3ccccc3NC(=O)C2N(C(=O)c2ccnc3ccccc23)c2ccccc2)cc1 (centres undefined)	.	.	13	.	.
CCN(CC)C(=O)[C@H]1C[C@H](CC(=O)NC/C=C(\C)CCC=C(C)C)C(=O)N2CCc3c([nH]c4cc(-c5ccco5)ccc34)[C@]12C	.	.	27	.	.
SMILES	PHOSPHO1 block	SUMO HTRF inh	NadD inh	p-CIP stab down	NadD conf
CC(C)=CCC/C(C)=C/CNC(=O)C[C@H]1C[C@H](C(=O)N(C(C)C)C(C)C)[C@@]2(C)c3[nH]c4cc(-c5ccco5)ccc4c3CCN2C1=O	.	.	33*	.	-2
CCc1cc(C(=O)Nc2nc(-c3ccccn3)cs2)sc1C	.	.	33*	.	9
CCc1ccc(OCC(=O)N/N=C/c2cc([N+](=O)[O-])ccc2N2CCCCCC2)cc1	8	7	24	1	.
CCC1(C)Cc2c(C#N)c(N)n(-c3ccccc3)c(=S)c2CO1 (centres undefined)	24	26	0	-12	.
CCc1nc2ccccc2c(C(=O)OC2CCOC2=O)c1C (centres undefined)	-7	-6	-4	-2	.
C[C@@H]1CCCCO[C@H](CN(C)C(=O)Cc2ccccc2)[C@H](C)CN([C@@H](C)CO)C(=O)c2cc(NC(=O)Nc3ccc(F)cc3)ccc2O1	.	.	9	.	.
NC(N)=Nc1nc(CCN2C(=O)c3ccccc3C2=O)cs1	-9	28	-3	-37	.
Cc1ccc(Cn2c(C3CCCN3c3nc(-c4cc(Cl)c(N)c(Cl)c4)cs3)nc3cc(Cl)c(Cl)cc32)cc1 (centres undefined)	.	.	51*	.	43*
Cc1cc2cc(CNC(=S)NC3CCCCC3)ccc2n1C	-24	-6	34*	5	6
COc1cccc(C=C(C#N)C(=O)c2ccccc2)c1	.	.	32*	.	18

Screening results from PubChem.
